Bioassay records deposited in PubChem BioAssay by National Center for Advancing Translational Sciences (NCATS).
ERK EGF block = inhibitors of EGF-stimulated ERK signaling pathway. 130,000 tested, 0.41% active. AID 1454. HEK293-V1b, EGF-stimulated phospho-ERK AlphaScreen. Potency, µM (top dose mostly 11.5 µM), for the others: at the highest dose activity change, negative = inhibition, actives largely listed as inhibitors; active means well fitted inhibition curve with a large enough effect;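 further: plate controls were stimulated vehicle wells for no effect and unstimulated vehicle basal for full effect; nearly all actives have a fitted effect of over 55% in size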
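Cell line HEK293 (stable V1b), low serum overnight. Pretreatment: compound 30 min, 37C. EGF 25 nM, 5 min. Detection: SureFire AlphaScreen, 5 h RT. AC50 via standard Hill equation.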
* hit, by the source's call; [ ] = another dose, or the depositor's remark. This excerpt belongs to a sample that is enriched for hits. Potency means the concentration at half of the fitted maximal effect.

SMILES	ERK EGF block
N#Cc1ccc(CN2CC3(CCN(C(=O)c4csnn4)CC3)C2)cc1	-5.5%
NCCC[C@@H](CC(=O)N[C@@H]1CCCC[C@H]1C(=O)N[C@H](CC(=O)N[C@@H](CCC(=O)O)CC(=O)O)Cc1ccccc1)NC(=O)C[C@H](CO)NC(=O)[C@@H]1CNCC[C@H]1N	-7.1%
CCOc1ccc(NC(C)=O)cc1	-17.0%
COCC(=O)N1CCC[C@@]2(CCN(C(=O)Nc3ccc(OC)cc3)C2)C1	-14.3%
COc1cccc(/C=N/NC(=O)CNC(=O)COc2ccccc2)c1O	-3.1%[57.5 µM]
Cc1ccc(Nc2nc(N)c([N+](=O)[O-])c(NCc3ccco3)n2)cc1C	-2.2%
Cc1nnc(SCC2=C(C(=O)O)N3C(=O)C(NC(=O)Cn4cnnn4)[C@@H]3SC2)s1 (some centres not stated)	7.7%
O=C(Nc1cccnc1)c1cccc(S(=O)(=O)N2CCc3ccccc32)c1	0.8%
Cc1ccc2c(Cl)cc(Cl)c(OCC(=O)N3CCCC3)c2n1	6.3%
COc1ccc(N2CCN(C(=S)Nc3ccc(C)cc3C)CC2)cc1	-1.1%
COc1ccc2c(c1)O[C@@H](c1ccc3c(c1)OCO3)[C@H](OC(=O)NS(=O)(=O)c1ccc(C)cc1)C2=O	-4.3%
O=C(NC(=S)Nc1ccccc1N1CCN(C(=O)c2ccccc2)CC1)c1cccs1	5.6%[57.5 µM]
N[C@H](Cc1ccc(O)c(O)c1)C(=O)O	2.4%
COc1ccc(C2=C(Nc3ccccc3)c3ccccc3C2=O)cc1	-1.7%
COc1ccccc1/C=C/C(C)=O	-7.2%
Cc1noc(C)c1C(=O)N1CCC2(CCN(C(=O)NC(C)C)CC2)CC1	-4.8%
CC1=C(C(=O)OCc2ccccc2)C(c2ccc(C3CCCCC3)cc2)NC(=O)N1CCCCCC(=O)O (configuration not stated)	-3.2%
c1ccc(CNc2ccnc(-c3ccoc3)n2)cc1	13.4%
Cc1ccccc1Nc1nc(NCc2ccco2)c2ccccc2n1	-1.8%
O=C(NC1=NCCS1)c1ccc(Cl)c(S(=O)(=O)N2CCc3ccccc32)c1	-11.0%[57.5 µM]
Cc1c(N=c2scc(-c3ccccc3)n2C)c(=O)n(-c2ccccc2)n1C	8.6%
COc1ccc(-c2cn[nH]c2C)cc1OC	-11.3%
COc1ccccc1/C=C/C=N\N1CCN(Cc2ccccc2Cl)CC1	17.8µM*
COC(=O)c1cccc(Nc2nc(-c3cccnc3)nc3ccccc23)c1	-5.7%[57.5 µM]
COc1ccc2c(c1)C(=O)[C@H](OC(=O)N[C@H]1CCCc3ccccc31)[C@@H](c1ccc(OC)c(Br)c1)O2	-6.5%
SMILES	ERK EGF block
O=S(=O)(c1ccc(Cl)c(NC(=S)Nc2ccccc2N2CCOCC2)c1)N1CCOCC1	3.1%
CS/C(=N\S(=O)(=O)c1cccs1)Nc1ccc(F)cc1	-2.8%
COC(=O)[C@@]1(Cc2ccc(F)cc2)[C@H]2c3cc(C(=O)N4CCCC4)n(Cc4c(CO)[nH]cc(C)c4=O)c3C[C@H]2CN1C(=O)c1ccccc1	-10.4%
O=C(O)[C@@H](O)[C@@H](O)[C@@H](O[C@H]1O[C@@H](CO)[C@@H](O)[C@@H](O)[C@@H]1O)[C@@H](O)CO	27.4%[25.7 µM]
COc1ccc(C(=O)Oc2cccc(Nc3ncnc4ccccc34)c2)cc1OC	25.1µM*
COc1ccc(NC2=C(c3ccc(OC)cc3)C(=O)c3ccccc32)cc1	3.4%
CCC/C=C(\CCC)C(NC(=O)C(C)(C)C)c1ccc(C(=O)OC)cc1 (configuration not stated)	1.0%
CCN1C(=O)S/C(=C/c2cn(C)c3ccccc23)C1=O	11.8%
Cn1nc(-c2ccccc2)c(N2CCCCC2)cc1=O	6.0%
O=C(Nc1ccc(OC(F)(F)F)cc1)c1ccc(-n2cncn2)nc1	-9.6%
Nc1nc2c(nc(Br)n2C2O[C@H]3COP(=O)(O)O[C@@H]3C2O)c(=O)[nH]1 (some centres not stated)	5.2%
COc1ccc2c(c1)[nH]c1c(=O)n(Cc3ccncc3)cnc12	6.5%[57.5 µM]
COc1ccccc1N1CCN(/N=C/c2cccc(OC)c2OC)CC1	-9.1%
CCCCC/C=C\C/C=C\C[C@H](O)/C=C/C=C\CCCC(=O)O	3.4%
O=C1c2ccccc2-c2cccc(C(=O)N3CCCCC3)c21	-2.9%[57.5 µM]
COc1cccc(CNC(=S)Nc2cc(C)cc(C)c2)c1	-3.2%
N#CCCn1c(=O)c(-c2ccccc2)nc2cnc(OCc3ccccc3)nc21	11.5%
COC(=O)C1(C(=O)OC)CC2=C[C@H](CC2=O)Cc2ccccc2[C@@H]1C[N+](=O)[O-]	-10.8%
O=c1c2[nH]c3ccc(F)cc3c2ncn1CCC1=CCCCC1	-1.4%[57.5 µM]
CCN(CC)c1ccc(/C=N/NC(=O)c2ccc(O)cc2)cc1	-2.3%
O=C(Nc1cccnc1)c1ccc(Cl)c(S(=O)(=O)N2CCc3ccccc32)c1	25.1µM*
COc1ccc(N2CCC(CNC(=O)Nc3ccc(C)c(C)c3)C2)cc1 (configuration not stated)	3.3%
COc1ccc(-c2nc3cnc(N4CCNCC4)nc3n(CCC#N)c2=O)cc1	3.3%
COCCn1c(=O)c(-c2cc(F)cc(F)c2)nc2cnc(Oc3cccc(Cl)c3)nc21	-17.1%
NC[C@@H]1O[C@H](O[C@H]2[C@H](O)[C@H](O[C@@H]3O[C@H](CO)[C@@H](O)[C@H](N)[C@@H]3O)[C@@H](N)C[C@H]2N)[C@@H](O)[C@H](O)[C@@H]1O	7.0%[25.7 µM]
SMILES	ERK EGF block
O=C(O)c1cccc(Nc2nc(-c3cccnc3)nc3ccccc23)c1	12.0%
CC(=O)Nc1ccc(Oc2ccccc2)cc1	0.9%[57.5 µM]
COc1ccc(N2CCC(CNC(=S)Nc3ccc(C)cc3C)C2)cc1 (configuration not stated)	14.1µM*
COc1cc(C(=O)OC2CC[C@]3(C)C4CCC5[C@]6(O)CC(O)[C@]7(O)C(CN8CC(C)CCC8[C@]7(C)O)[C@]6(O)C[C@@]53O[C@]24O)cc(OC)c1OC (some centres not stated)	34.8%
O=C(Nc1ccc(OC(F)(F)F)cc1)N1CCN(c2ccnc3cc(Cl)ccc23)CC1	-2.1%[57.5 µM]
COc1ccc(-c2cn[nH]c2-c2ccc(OCc3ccccc3)cc2O)cc1OC	22.4µM*
COc1ccc(N2CCC(CNC(=S)Nc3c(C)cc(C)cc3C)C2)cc1 (configuration not stated)	8.91µM*
COc1ccccc1N1CCN(/N=C/C=C/c2ccccc2[N+](=O)[O-])CC1	20µM*
Oc1ccccc1Nc1nc(NCc2ccco2)c2ccccc2n1	31.6µM*
CCN(CC)c1ccc(NC2=C(Cl)C(=O)c3ccccc3C2=O)cc1	10µM*
CCOC(=O)C1=C(N)Oc2cc(O)ccc2C1c1ccc([N+](=O)[O-])cc1 (configuration not stated)	17.8µM*
CCN(CC)c1ccc(/C=N/N2CCN(Cc3ccccc3Cl)CC2)c(O)c1	15.8µM*
Cc1nc2cncnc2n(-c2ccccc2)c1=O	-2.3%
CN(C)CCOC(c1ccc(Cl)cc1)c1ccccn1 (configuration not stated)	18.0%
O=C(c1ccco1)N1CCC2(CC1)CN(c1ccccc1)C2	0.5%
O=[N+]([O-])c1ccccc1N/N=C1\CC2CC=CC12 (configuration not stated)	12.6µM*
CCCCCCCCCCCCCCCC(=O)N[C@@H](COP(=O)(O)O)C(=O)O	4.2%
COc1ccccc1NC(=O)C(=O)N1CCCC1	-9.9%
CC(C)C(=O)NC(=S)Nc1ccccc1N1CCN(C(=O)c2ccccc2)CC1	-3.7%
COc1ccc(N2CCC(CNC(=S)Nc3cc(C)cc(C)c3)C2)cc1 (configuration not stated)	14.1µM*
CC(C)(C)c1cc[n+](C2=C([O-])c3ccccc3C(=O)/C2=N\S(=O)(=O)c2cccs2)cc1	2.0%[57.5 µM]
CCc1c(C)sc(NC(=S)N2CCN(S(C)(=O)=O)CC2)c1C(=O)OC	28.2µM*
